Several values for one entry are separate records, joined by “and”; a condition that tells them apart may be missing. Equal entries are not always repeated. Where two headings read alike, the source gives them in different places.
Key:
[1] = tested on: T1, PRKR; details: concentration: 1 μM, replicates: in singlicate; n = 1
T1 construct: gene EIF2AK2

[2] = tested on: PRKX; details: concentration: 1 μM, replicates: in singlicate; n = 1
[3] = tested on: PRP4; details: concentration: 1 μM, replicates: in singlicate; n = 1
[4] = tested on: T2, PYK2; details: concentration: 1 μM, replicates: in singlicate; n = 1
T2 construct: gene PTK2B

[5] = tested on: QSK; details: concentration: 1 μM, replicates: in singlicate, n = 1
[6] = tested on: RAF1; details: concentration: 1 μM, replicates: in singlicate, n = 1
[7] = tested on: RET; details: concentration: 1 μM, replicates: in singlicate, n = 1
[8] = tested on: RIOK1; details: concentration: 1 μM, replicates: in singlicate, n = 1
[9] = tested on: RIOK2; details: concentration: 1 μM, replicates: in singlicate, n = 1
[10] = tested on: RIOK3; details: concentration: 1 μM, replicates: in singlicate, n = 1
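Note: KINOMEscan kinase panel screen.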

SMILES	%Inh [1] [%]	%Inh [2] [%]	%Inh [3] [%]	%Inh [4] [%]	%Inh [5] [%]	%Inh [6] [%]	%Inh [7] [%]	%Inh [8] [%]	%Inh [9] [%]	%Inh [10] [%]	%Inh ([5]; 1 µM)	%Inh ([6]; 1 µM)	%Inh ([7]; 1 µM)	%Inh ([8]; 1 µM)	%Inh ([9]; 1 µM)	%Inh ([10]; 1 µM)
CC(C)(C)OC(=O)NC1CCCN(c2cc(-c3ccc4c(N)n[nH]c4c3)nc(N)n2)C1 (stereo not shown) [GSK2286096]	0	21	0	0	5	7	0	23	27	23	–	–	–	–	–	–
O=C(Nc1ccccc1F)NC1CCN(c2ccnc(Nc3ccc(F)cc3)n2)C1 (stereo not shown) [GSK1379722]	0	17	27	0	15	19	8	24	0	15	–	–	–	–	–	–
COc1cc2c(Nc3cccc(NC(=O)c4ccccc4)c3)ncnc2cc1OCCCN1CCOCC1 [GSK223810]	0	7	2	24	0	16	90.8	38	10	24	–	–	–	–	–	–
OCCOCCn1ccc2ncnc(Nc3ccc(Oc4cccc(Cl)c4)c(Cl)c3)c21	0	3	9	0	0	5	0	0	0	0	–	–	–	–	–	–
Fc1cccc(COc2ccc(Nc3ncnc4nn5ccccc5c34)cc2Cl)c1 [GW689066]	0	2	0	0	0	4	0	20	0	0	–	–	–	–	–	–
Nc1nc(-c2ccc3c(N)n[nH]c3c2)cc(N2CCCCC2)n1 [GSK2228768]	6	35	0	0	0	7	1	64	9	28	–	–	–	–	–	–
O=c1cc(N2CCOCC2)nc2n(Cc3cccc(Cl)c3)ccn12 [GSK2296823]	0	33	4	4	0	6	87	17	10	0	–	–	–	–	–	–
COC(=O)c1c(-c2ccccc2)c2cc(Cl)ccc2c(=O)n1Cc1ccc(S(C)(=O)=O)cc1	0	16	1	0	0	49	2	0	29	0	–	–	–	–	–	–
CNc1nccc(-c2c(-c3ccc(F)cc3)ncn2C2CCN(C)CC2)n1 [SB-222903]	11	0	0	0	0	0	0	0	0	3	–	–	–	–	–	–
COc1ccc(-c2nc3n(c2-c2ccncc2)CCC3)cc1 [SKF-104493]	0	0	13	6	–	–	–	–	–	–	29% and 5%	0% and 15%	0% and 10%	24% and 4%	20% and 0%	0% and 10%
Cn1ccc2ncnc(Oc3ccc(NC(=O)Nc4cccnc4)c(Cl)c3)c21	7	12	20	9	0	0	52	0	53	4	–	–	–	–	–	–
Cc1cccc(-c2nc(Nc3ccc4[nH]nnc4c3)c3ccccc3n2)n1 [GW867587]	0	0	0	0	0	0	0	0	0	0	–	–	–	–	–	–
COC(=O)c1cccc(NC(=O)NCCNc2ccnc(Nc3ccc(F)cc3)n2)c1 [GSK1379883]	0	4	46	0	0	11	0	23	0	31	–	–	–	–	–	–
O=C(c1ccc(-c2cc(-c3c[nH]nc3-c3ccccn3)ccn2)cc1)N1CCCC1 [GW792479]	4	0	12	7	0	43	5	10	0	19	–	–	–	–	–	–
FC(F)(F)c1ccc(-c2cc(-c3c[nH]nc3-c3ccccn3)ccn2)cc1 [GW599550]	8	12	31	0	0	18	14	25	5	25	–	–	–	–	–	–
Nc1nc(-c2cccnc2)c(-c2ccnc3ccccc23)s1 [GW684083]	0	31	19	16	5	11	0	30	38	0	–	–	–	–	–	–
CS(=O)(=O)CCNCc1ccc(-c2ccc3ncnc(Nc4ccc(OCc5ccccc5)c(Cl)c4)c3c2)o1.Cl [GW574783]	0	17	12	0	2	19	0	32	6	0	–	–	–	–	–	–

SMILES	%Inh [1] [%]	%Inh [2] [%]	%Inh [3] [%]	%Inh [4] [%]	%Inh [5] [%]	%Inh [6] [%]	%Inh [7] [%]	%Inh [8] [%]	%Inh [9] [%]	%Inh [10] [%]	%Inh ([5]; 1 µM)	%Inh ([6]; 1 µM)	%Inh ([7]; 1 µM)	%Inh ([8]; 1 µM)	%Inh ([9]; 1 µM)	%Inh ([10]; 1 µM)
O=C(NCCCN1CCCC1=O)c1cnc(NCc2cc(Cl)ccc2Cl)nc1NC1CCNCC1	0	0	2	0	0	0	8	0	0	8	–	–	–	–	–	–
Nc1nc(-c2ccccn2)c(-c2ccnc3ccccc23)s1 [GW548057]	1	0	66	20	0	15	23	19	0	27	–	–	–	–	–	–
Cl.Cl.c1ccc(-c2cc3ccncc3cc2OC2CCNCC2)cc1 [GSK1122999]	0	34	0	10	7	12	28	33	0	45	–	–	–	–	–	–
Nc1nccc2scc(-c3ccc4c(c3)CCN4C(=O)Cc3cc(F)ccc3F)c12 [GSK2587663]	0	1	10	6	16	18	65	25	3	0	–	–	–	–	–	–
CCC(CC)(CC)n1cnc2c(N)ncnc21 [SKF-97620]	0	0	14	7	27	7	4	21	8	0	–	–	–	–	–	–
CSc1ccc(NC2=C(c3ccccc3Cl)C(=O)NC2=O)cc1 [SB-342411]	0	0	0	0	8	15	14	16	0	0	–	–	–	–	–	–
Cc1ccc(O)cc1Nc1cc(C(F)(F)F)nc2ccc(-c3ccncc3)cc12 [GW630823]	0	8	0	17	0	0	9	14	0	13	–	–	–	–	–	–
FC(F)(F)c1cc(Nc2nccc(-c3c(-c4ccc(Cl)cc4)nn4ncccc34)n2)ccc1Cl [GW829351]	26	0	14	0	0	1	0	0	0	0	–	–	–	–	–	–
COc1cc2ncnc(Nc3ccc(OCc4ccccc4Br)c(Cl)c3)c2cc1OC.Cl [GI261590]	0	0	0	32	0	21	14	29	0	10	–	–	–	–	–	–
CN1CCC(n2cnc(-c3ccc(F)cc3)c2-c2ccnc(NC3CCNCC3)n2)CC1 [SB-229482]	0	0	0	11	0	46	20	25	8	22	–	–	–	–	–	–
CNc1nccc(-c2c(-c3ccc(F)cc3)ncn2CCCN2CCOCC2)n1 [SB-222516]	0	0	0	4	19	0	7	25	0	24	–	–	–	–	–	–
c1ccc(-c2ccc3c(-c4ccnc(Nc5ccc6c(c5)OCCO6)n4)cnn3n2)cc1 [GW818941]	0	1	17	8	0	20	1	37	15	12	–	–	–	–	–	–
Nc1n[nH]c2nnc(-c3ccccc3)cc12 [SB-517389]	0	0	33	0	0	6	88	26	0	0	–	–	–	–	–	–
N#Cc1ccc(Oc2ccc(Nc3ncnc4cc[nH]c34)cc2Cl)cc1	0	7	0	10	0	0	19	21	8	1	–	–	–	–	–	–
Cl.Fc1ccccc1COc1ccc(Nc2ncnc3ccc(-c4nnc(C(F)(F)F)o4)cc23)cc1Cl [GW424170]	0	0	16	14	0	7	0	22	0	18	–	–	–	–	–	–
COc1ccc(NC(=O)c2ccc(-c3cc(-c4nnc(C)o4)ccc3C)cc2)cc1 [GW595885]	0	5	18	0	21	6	28	12	0	0	–	–	–	–	–	–
Cl.Cn1ccc(-c2cccc(Nc3ccnc4cc(-c5nccs5)ccc34)c2)n1 [GW525701]	5	0	61	45	4	18	5	14	22	0	–	–	–	–	–	–
